Drawing on PubChem BioAssay AID2058 (Sanford-Burnham Center for Chemical Genomics, 2009), this text covers inhibition for 57 molecules.

Broadly, the inhibition is the relative decrease from the control value, in per cent.

Structures are written as SMILES. Among all 290,000 compounds or so, about 150 (0.052%) were called active. The sample as a whole holds a higher share of actives than the screen did. Measured potencies and affinities stand elsewhere. Unmarked numbers belong to inactive results.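 Rule for the calls: active = inhibition of at least 50% with at least 30 cells and total cytoplasm GFP at most 10,000,000; inconclusive = under 30 cells or total GFP of 10,000,000 plus; inactive = the rest.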

The target in this test is G-protein coupled receptor 35 (Homo sapiens) (UniProt Q9HC97). Briefly: GPR35 antagonists blocking zaprinast-driven arrestin recruitment, primary screen, imaging, U2OS, beta-arrestin-GFP, zaprinast agonist (AID 2058). The note with it: U2OS GPR35 beta-arrestin-GFP translocation imaging, zaprinast antagonism; at 10 µM; active compounds read high. In general terms: Arrestin recruitment assays detect the binding of arrestin to an activated receptor.
G-protein coupled receptor 35 (Homo sapiens), sequence (Q9HC97 whole entry, looked up): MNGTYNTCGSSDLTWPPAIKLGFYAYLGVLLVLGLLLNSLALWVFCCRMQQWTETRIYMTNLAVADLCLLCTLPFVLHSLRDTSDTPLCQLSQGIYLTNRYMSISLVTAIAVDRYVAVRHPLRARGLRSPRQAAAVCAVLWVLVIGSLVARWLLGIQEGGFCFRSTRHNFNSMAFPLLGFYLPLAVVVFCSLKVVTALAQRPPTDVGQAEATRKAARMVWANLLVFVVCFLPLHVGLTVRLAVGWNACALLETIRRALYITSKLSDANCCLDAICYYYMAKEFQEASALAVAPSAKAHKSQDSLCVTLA
Turning to `O=S(=O)(Nc1nc2ccccc2s1)c1cc(F)ccc1F`, the inhibition is -10.3%.

For the molecule `Cc1ccc(Cn2ncc3c(N4CCN(C)CC4)ncnc32)cc1`, the inhibition is -0.4%.

Consider `COc1ccc2nc(C)cc(NCc3cccc(C(F)(F)F)c3)c2c1`, for which the inhibition is -5.8%.

Turning to `O=C(CSc1nc(O)c(C2CCCCC2)c(=O)[nH]1)Nc1ccccc1Cl`, the inhibition was -1.9%.

For the molecule `CCOc1ccccc1CN1CCN(Cc2cccc3nonc23)CC1CCO` (configuration not stated), the inhibition is 28.2%.

On to `COc1cccc(/C=c2\s/c(=C/C(=O)c3ccc(C)cc3)[nH]c2=O)c1OC`, for which the inhibition was -9.9%.

As to `O=C(CSc1nc2cc(Cl)ccc2c(=O)n1Cc1ccco1)Nc1ccc(S(=O)(=O)N2CCOCC2)cc1`, the inhibition was -2.6%.

With `COCc1cc(/C=N\NC(=O)Cc2ccc(Cl)cc2)ccc1OC`, the inhibition is 1.9%.

`O=C(NC1CCCc2ccccc21)c1cn2ccccc2n1` (configuration not stated): the inhibition is 13.2%.

As for `CCOC(=O)c1ccccc1NC(=O)Cn1cnc2c(oc3ccccc32)c1=O`, the inhibition was 8.3%.

With `CC(=O)N1CCc2cc(S(=O)(=O)CCC(=O)N3CCN(c4ccccc4F)CC3)ccc21`, the inhibition was 6.2%.

Consider `O=C(NN1CCOCC1)c1ccccc1Br`, for which the inhibition was 2.6%.

`COc1cccc(Nc2nc(N)c([N+](=O)[O-])c(N3CCOCC3)n2)c1`: the inhibition is 0.4%.

For `CC(C)[C@H](Nc1ccc(S(=O)(=O)N2CCOCC2)cc1[N+](=O)[O-])C(=O)OCC(=O)N(C(C)C)C(C)C`, the inhibition was 11.5%.

As to `Cn1c(=O)cc(OCC(=O)NCCc2ccc(Cl)cc2)c2ccccc21`, the inhibition was 13.1%.

In the case of `Oc1ccc(-c2sc(Nc3ccccc3)n[n+]2-c2ccc(F)cc2)cc1`, the inhibition is 10.2%.

Consider `N=c1c2c3c(sc2ncn1N)CCC3`, for which the inhibition was 4.1%.

For the molecule `COc1cc(C2C3CN(C)CC=C3C(C#N)=C(N)C2(C#N)C#N)ccc1OC(C)C` (configuration not stated), the inhibition was 16.1%.

As for `CC(C)NCCOCCOc1ccccc1F`, the inhibition is 12.6%.

Take `Cc1[nH]c2ccccc2c1/C=C/C(=O)c1ccccc1`: the inhibition is 4.5%.

Consider `O=C(CCCn1c(=O)[nH]c2cc(Cl)ccc2c1=O)NCCCN1CCCC1`, for which the inhibition was 1.1%.

`CC1Cc2ccccc2N1C(=O)CSc1nc(-c2ccccc2)cs1` (configuration not stated): the inhibition is -14.5%.

In the case of `Cc1ccc(NC(=O)C2C(c3ccccc3)C=CC(c3ccccc3)C2C(=O)O)cc1` (configuration not stated), the inhibition was -4.3%.

As for `CCOC(=O)CCCSc1nc2sc3c(c2c(=O)[nH]1)CCC3`, the inhibition is 1.8%.

As for `O=C(NCc1ccc2c(c1)OCO2)C1CC(=O)N(CCc2ccc(Cl)cc2)C1` (configuration not stated), the inhibition is -11.7%.

Take `COc1ccc(-n2c(C)nnc2SCC(=O)N2CCOCC2)cc1`: the inhibition is -0.9%.

With `COc1cccc(OC)c1OCc1cc(C2C3CCCC=C3C(C#N)=C(N)C2(C#N)C#N)c(C)cc1C` (configuration not stated), the inhibition is 7%.

Consider `N#Cc1c(C(F)(F)F)cc(-c2cccs2)nc1SCc1cccnc1`, for which the inhibition was -12.1%.

Take `CCOc1cccc(/C=C(/C#N)c2nc3ccccc3[nH]2)c1OCC(=O)O`: the inhibition was -3.5%.

For `Cc1ccc(C2=NN(S(C)(=O)=O)C(c3ccc4c(c3)OCO4)C2)cc1` (configuration not stated), the inhibition was 6.3%.

On to `O=C1/C(=C/c2ccc(Cl)cc2)NC(=S)N1Cc1cccnc1`, for which the inhibition was -2.2%.

Turning to `N#C/C(=C/c1ccc(N2CCCCC2)cc1)c1cccc(F)c1`, the inhibition was 11.7%.

In the case of `COc1ccc(N=C2S/C(=C\c3ccc(OC(C)C(=O)O)c(OC)c3)C(=O)N2CCc2c[nH]c3ccccc23)cc1` (configuration not stated), the inhibition is -11.1%.

As to `CC(C)Cn1c(N)c(C(=O)COC(=O)/C=C/c2cccs2)c(=O)n(C)c1=O`, the inhibition was 12.1%.

Turning to `CCOc1ccc(C2C(C(=O)c3ccc(C)o3)=C(O)C(=O)N2c2nc(C)c(C(=O)OC)s2)cc1` (configuration not stated), the inhibition was 5.8%.

In the case of `CC1=C(C(=O)OCc2ccccc2)C(c2ccccc2Cl)NC(=O)N1CCCCCC(=O)O` (configuration not stated), the inhibition was 0.1%.

On to `CC(C)S(=O)(=O)C1=NSC2=NC(=O)/C(=C\c3ccc(-c4cccc(C(=O)O)c4)o3)C(=N)N21`, for which the inhibition is -1.8%.

For `O=C(/C=C/c1c[nH]c2ccccc12)c1ccccc1`, the inhibition is -6.3%.

Regarding `CCOC(=O)N1CC=C2C(C#N)=C(N)C(C#N)(C#N)[C@H](c3cccs3)C2C1` (some centres not stated), the inhibition was 12.4%.

Consider `CCN(CC)c1ccc(/C=C(\C#N)c2nc(-c3cccs3)c(NC(C)=O)s2)cc1`, for which the inhibition was 70.6% (active).

Turning to `COC(=O)c1ccc(Cn2nc(C)c(Br)c2C)cc1`, the inhibition was 4%.

For the molecule `O=C(Nc1ccc(C2=NCCN2)cc1)c1ccc(C(=O)Nc2ccc(C3=NCCN3)cc2)c(Cl)c1`, the inhibition is 101% (active).

In the case of `CC1Cc2ccccc2N1C(=O)CN(C)S(=O)(=O)c1cccc2cccnc12` (configuration not stated), the inhibition was -6.9%.

Regarding `O=C(NC1CCCC1)C(c1ccccn1)N(C(=O)c1csnn1)c1ccccc1` (configuration not stated), the inhibition is 13.8%.

Turning to `CC(=O)N(C1=C(O)c2ccccc2C(=O)C1=O)C1CCCCC1`, the inhibition was -5.2%.

With `NNC(=O)c1oc2nc(-c3cccs3)cc(-c3ccco3)c2c1N`, the inhibition is -11.1%.

Turning to `CSC1=NSC2=NC(=O)/C(=C/c3coc4ccccc4c3=O)C(=N)N12`, the inhibition is 4.5%.

`S=c1nc(-c2ccccc2)n(Cc2cccnc2)c2c1CCCC2`: the inhibition was 14.8%.

Regarding `CCn1c(Oc2ccc(F)cc2)nc2c1c(=O)n(C)c(=O)n2C`, the inhibition is 5.5%.

As for `COc1ccc(/C=C2\Cc3ccccc3C2=O)cc1OC`, the inhibition was 10.6%.

Turning to `CCC(NC(=S)NC1CCCCC1)c1ccccc1` (configuration not stated), the inhibition was -4.4%.

`COc1ccc(C2c3c(ccc4ccccc34)Oc3ncn4nc(CO/N=C/c5ccccc5)nc4c32)cc1` (configuration not stated): the inhibition was -1.8%.

With `CC1=C(C(=O)Nc2ccccc2C(=O)N2CCC(C)CC2)SCCO1`, the inhibition was -12.3%.

`O=C(CSCc1ccc(Cl)cc1)Nc1ccc(Br)cc1C(=O)O`: the inhibition is 2.2%.

`CCN(c1ccccc1)S(=O)(=O)c1ccc(Cl)c(NC(=O)CSc2n[nH]c(N)n2)c1`: the inhibition is 0.7%.

Consider `CCOC(=O)C1=C(Cc2ccc(C)cc2)C(=O)c2ccccc2C1=O`, for which the inhibition was 5%.

On to `O=C(CSc1nnc(Cn2c(=O)sc3ccccc32)n1-c1ccccc1)NCC1CCCO1` (configuration not stated), for which the inhibition was 15.8%.
